STK33 kin inh: inhibitors of human STK33 kinase. Q9BYT3. ADP-Glo luminescence, MBP substrate. inhibition, % at 12.5 µM. 27,000 tested, 0.44% active; in the data active = inhibition above about 20%; inconclusive = no clear call, values can overlap the other calls
Target sequence (Q9BYT3 whole entry, looked up): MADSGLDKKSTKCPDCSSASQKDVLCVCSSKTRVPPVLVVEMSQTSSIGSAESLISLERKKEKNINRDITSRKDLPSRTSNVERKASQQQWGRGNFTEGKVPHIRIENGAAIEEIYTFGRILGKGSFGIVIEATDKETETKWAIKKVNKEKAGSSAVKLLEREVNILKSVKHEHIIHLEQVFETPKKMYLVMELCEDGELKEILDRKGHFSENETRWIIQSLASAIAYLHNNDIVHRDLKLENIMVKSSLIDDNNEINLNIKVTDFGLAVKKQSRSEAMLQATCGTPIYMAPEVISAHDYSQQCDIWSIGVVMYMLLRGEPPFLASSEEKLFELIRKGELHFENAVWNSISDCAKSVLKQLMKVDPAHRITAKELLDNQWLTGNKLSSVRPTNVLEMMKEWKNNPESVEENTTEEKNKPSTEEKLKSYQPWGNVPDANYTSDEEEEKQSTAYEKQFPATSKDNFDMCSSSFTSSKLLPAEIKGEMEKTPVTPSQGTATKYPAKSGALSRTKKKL
PD-1 reverse act: reversal of PD-1 mediated T-cell inhibition. primary human CD4 T cells, PD-L1 beads, CellTiter-Glo 96 h. activation, % (no concentration beside the values). 29,000 tested, under 10 active. AID 2316; call rule not given here;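 also: 0% = median vehicle wells and 100% = positive control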
NOMO-1 viab: STK33 inhibitor candidate reducing NOMO-1 cell viability | NOMO-1 AML viability, CellTiter-Glo luminescence, 72 h | inhibition, % (test concentration not listed) | 37,000 tested, 7.5% active | AID 2330; in the data active = inhibition above about 80%; inconclusive = no clear call, values can overlap the other calls
Active calls of the source: *; ? = inconclusive; . = not tested or not shown. Many of the other results were omitted from the sample, so hits are more common in it than they were.

SMILES	STK33 kin inh	PD-1 reverse act	NOMO-1 viab
C[C@@H]1O[C@@H](O[C@H]2[C@H](O)[C@@H](O)[C@H](O[C@@H]3C=C4CC[C@@H]5C(CC[C@]6(C)[C@@H](c7ccc(=O)oc7)CC[C@]56O)[C@@]4(C)CC3)O[C@@H]2CO)[C@H](O)[C@H](O)[C@H]1O (some centres undefined)	-2	-34	124*
C=CC1CN2CCC3(C(=O)Nc4ccccc43)C2CC1/C(=C/OC)C(=O)OC (centres undefined)	1	2	30
C=C1[C@@H](C)[C@H]2[C@H](Cc3ccccc3)NC(=O)[C@]23[C@H](OC(C)=O)C=C[C@](C)(O)C(=O)[C@@H](C)C/C=C/[C@H]3[C@@H]1O	-12	.	114*
CC(C)(O)[C@H]1O[C@H]2CC[C@@]3(C)[C@@](O)(CC[C@H]4Cc5c([nH]c6ccccc56)[C@@]43C)C2=CC1=O	-9	.	?
Oc1ccc(C2(c3ccc(O)cc3)CCCCC2)cc1	.	0	27
CC1(C)C2CC(=O)[C@]3(C)C(CC[C@@]4(C)[C@H](c5ccoc5)OC(=O)C5OC543)[C@@]2(C)[C@@H](O)C[C@H]1O (some centres undefined)	2	.	-8
CCCCSP(=O)(SCCCC)SCCCC	-2	.	-12
C/C=C1/CN2C3CC1C(CO)C2Cc1c3[nH]c2ccc(OC)cc12 (centres undefined)	-5	.	.
COc1ccc(CC2C(=O)OCC2Cc2ccc3c(c2)OCO3)cc1OC (centres undefined)	-2	2	8
C[C@H](CO)N1C[C@H](C)[C@H](CN(C)C(=O)Oc2cccc3ccccc23)OCc2cn(nn2)CCCC1=O	3	.	.
CCN1CC2(COC)CCC(O)C34C5CC6C(OC)CC(O)(C5C6O)C(C(OC)C23)C14 (centres undefined)	-1	0	1
C=C1C(=O)O[C@@H]2/C=C(/C)CC/C=C(/C)C[C@@H](OC(=O)/C(=C/CO)CO)C12 (some centres undefined)	-1	-7	119*
C[C@H]1OC(O[C@H]2[C@@H](O)CC(O[C@H]3[C@@H](O)C[C@H](O[C@H]4CC[C@]5(C)C6CC[C@]7(C)[C@@H](C8=CC(=O)OC8)[C@@H](O)C[C@]7(O)[C@@H]6CC[C@@H]5C4)O[C@@H]3C)O[C@@H]2C)C[C@H](O)C1O (some centres undefined)	-2	.	107*
CO[C@H]1C[C@H](OC2CCC3(C)C4CCC5(C)C(C6=CC(=O)OC6)CC(OC(C)=O)C5(O)C4CC[C@H]3C2)O[C@@H](C)[C@@H]1O (some centres undefined)	-2	-16	109*
O=C(O)c1nn(Cc2ccc(Cl)c(Cl)c2)c2ccccc12	1	.	2
N#C[C@@H](OC1OC(COC2OCC(O)C(O)C2O)C(O)C(O)C1O)c1ccccc1 (some centres undefined)	-2	1	31
COc1c2c(c(CC=C(C)C)c3oc(=O)c(-c4ccc(O)cc4)c(O)c13)OC(C)(C)C=C2	-2	.	23
CC1(C)CCC[C@]2(C)c3cc(O)c(O)cc3C(=O)CC12 (some centres undefined)	0	.	.
OC(Cc1ccncc1)C(Cl)(Cl)Cl (centres undefined)	1	-1	-5
CO[C@H]1[C@H](O)[C@H](O[C@H]2CC[C@]3(C)C4CC[C@]5(C)[C@H](C6=CC(=O)OC6)CC[C@]5(O)C4CC[C@@H]3C2)O[C@@H](C)[C@@H]1O[C@@H]1O[C@H](CO[C@@H]2O[C@H](CO)[C@@H](O)[C@H](O)[C@H]2O)[C@@H](O)[C@H](O)[C@H]1O (some centres undefined)	-3	-12	119*
COc1ccc(CC2(CCc3ccncc3)C(=O)NC(=O)N(c3ccc(Cl)cc3)C2=O)cc1OC (centres undefined)	-1	-1	-28
C=CCC1(C(C)CCC)C(=O)NC(=S)NC1=O (centres undefined)	1	.	18
CO[C@H]1[C@H](O)[C@@H](O[C@H]2CC[C@]3(C=O)C4CC[C@]5(C)[C@@H](C6=CC(=O)OC6)CC[C@]5(O)C4CC[C@@H]3C2)O[C@@H](C)[C@@H]1O (some centres undefined)	2	.	112*
C=C1[C@@H](C)[C@H]2[C@H](Cc3ccccc3)NC(=O)[C@]23OC(=O)/C=C\[C@H](O)CCC[C@@H](C)C/C=C/[C@H]3[C@@H]1O	0	-13	120*
O=C(c1ccco1)c1cn(CCCOc2ccccc2)c2ccccc12	9	-1	31
CO[C@@H]1[C@H](O)[C@@H](O[C@@H]2C[C@H]3CC[C@@H]4C(CC[C@]5(C)[C@@H](C6=CC(=O)OC6)CC[C@]45O)[C@@]3(C)[C@H](O)C2)O[C@H](C)[C@@H]1O[C@@H]1O[C@H](CO)[C@@H](O)[C@H](O)[C@H]1O (some centres undefined)	-6	-16	120*
Fc1ccc(C(OCCN2CCN(C/C=C/c3ccccc3)CC2)c2ccc(F)cc2)cc1	-2	.	120*
Cc1ccc(NC(=O)c2cccc(OC(=O)N(C)c3ccccc3)c2)cc1C	.	-1	20
C[C@]12CC[C@H]3[C@@H](CC[C@]4(O)C[C@@H](O)CC[C@]34C=O)[C@@]1(O)CC[C@@H]2C1=CC(=O)OC1	-1	.	115*

High-throughput results (PubChem BioAssay)
